Experimental data as given in PubChem BioAssay.
Calls of active or inactive are those of the source. How the calls were made is not given here. Where a SMILES comes first, the peptide text is derived from it. The star is where a group is joined. Boc = CC(C)(C)OC(=O)*; OBn = c1ccc(CO*)cc1

Assays:
[1] = test system: Botulinum neurotoxin type F light chain protease (Clostridium botulinum); assay: Botulinum neurotoxin type F light chain protease inhibition, multiplex microsphere flow cytometry, validation set (AID 588459); details: multiplex microsphere protease substrate cleavage assay, at 10 µM, stronger effect = higher value
[2] = biological target: Botulinum neurotoxin type A (Clostridium botulinum) (UniProt P0DPI0); assay: BoNT/A light chain protease inhibitors, biochemical, multiplex microsphere flow cytometry, validation set (AID 588460); details: at 10 µM, stronger effect = higher value
[3] = biological target: Lethal factor (Bacillus anthracis) (UniProt P15917); assay: Lethal factor protease inhibitors, Bacillus anthracis, multiplex microsphere cleavage assay, validation set (AID 588461); details: flow cytometry, at 10 µM, stronger effect = higher value

Measured: inhibition

CCCC1O[C@@H]2C[C@H]3[C@@H]4CCC5=CC(=O)C=C[C@]5(C)[C@H]4[C@@H](O)C[C@]3(C)[C@]2(C(=O)CO)O1 (some centres undefined)
inactive: [1] 6.3% | [2] 3.4% | [3] 3.4%

COc1ccc(CN(C)CCc2ccccn2)cc1OC
inactive: [1] -2.7% | [2] 0.2% | [3] -7.1%

CC[C@H](CO)NCCN[C@H](CC)CO
inactive: [1] 2.2% | [2] -1.2% | [3] -10%

Cc1cnc(C(=O)N2CCCC(C(=O)c3ccc(Cl)cc3C)C2)cn1 (centres undefined)
inactive: [1] 1.4% | [2] 0.4% | [3] -0.9%

CC(NC(=O)c1ccc(N2CCNCC2)c([N+](=O)[O-])c1)C12CC3CC(CC(C3)C1)C2 (centres undefined)
inactive: [1] 0.1% | [2] -0.6% | [3] -5.2%

COc1cc(C2NCCc3c2[nH]c2ccccc32)ccc1OC(C)C (centres undefined)
inactive: [1] 1.4% | [2] -0.5% | [3] 4.3%

Cc1nc(C(=O)Nc2ccccc2Cl)cc2c1[nH]c1ccccc12
inactive: [1] -0.3% | [2] -0.9% | [3] -4.5%

O=C(O)C1Cc2ccccc2CN1S(=O)(=O)c1ccccc1 (centres undefined)
inactive: [1] 0.8% | [2] 0.6% | [3] -3.3%

CC(C)CC(NC(=O)C(NC(=O)OC(C)(C)C)C(C)C)C(=O)NC(CCC(=O)OCc1ccccc1)C(N)=O (stereo not drawn) (Boc-Val-Leu-Glu(OBn)-NH2; configuration not given here)
inactive: [1] 2.1% | [2] -1.3% | [3] -0.4%

CC(=O)N/C(=C/c1ccc2c(c1)OCO2)C(=O)NCCO
inactive: [1] 3.7% | [2] 0.6% | [3] 1%

FC(F)(F)c1ccc(-c2noc(CN3CCCN(C4CCCCC4)CC3)n2)cc1
inactive: [1] -2% | [2] -1.4% | [3] -7%

O=S(=O)(NCCCCCNS(=O)(=O)c1ccccc1)c1ccccc1
inactive: [1] 0.4% | [2] -0.1% | [3] -0.7%

O=C(N1CCCCC1)C1(c2ccccc2)CCOCC1
inactive: [1] 1.7% | [2] 1.3% | [3] -2.1%

Cn1cc(C2N3CC4(C)CN2CC(C)(C3)C4=O)c2ccccc21 (centres undefined)
inactive: [1] 1% | [2] 1.7% | [3] -10.2%

C#C[C@]1(O)CC[C@H]2[C@@H]3CCc4cc(OC)ccc4[C@H]3CC[C@@]21C
inactive: [1] 0.9% | [2] 0.4% | [3] -5.2%

COc1ccc2c(c1OC)C(C1c3c(cc4c(c3OC)OCO4)CCN1C)OC2=O (centres undefined)
inactive: [1] 1.6% | [2] -0.7% | [3] 3.5%

COc1ccc(C(=O)/C=C2/c3ccccc3CC(C)(C)N2C)cc1
inactive: [1] -2.7% | [2] -1.8% | [3] -1.2%

Nc1ccc(S(=O)(=O)c2ccc(N)cc2)cc1
inactive: [1] -2.8% | [2] -2.5% | [3] 4.9%

CN(C)CCOCCOc1ccc(Cl)cc1Br
inactive: [1] 6.4% | [2] 1% | [3] -5.5%

COC(=O)[C@@H](N)CS
inactive: [1] 2.1% | [2] -1.9% | [3] -1.2%

COc1cc(C(=O)Nc2ccc(N(C)C)cc2)c([N+](=O)[O-])cc1OC
inactive: [1] -2.4% | [2] -0.2% | [3] -19.3%

COc1ccc(OC)c(S(=O)(=O)N2CCCc3ccccc32)c1
inactive: [1] -4.6% | [2] -0.4% | [3] -0.9%

CC(C)(C)OC(=O)N1CC(O)CC1C(=O)OCC(=O)c1ccc(Cl)cc1 (centres undefined)
inactive: [1] -2.2% | [2] -2.3% | [3] 0.1%

CCN(CCCCOC(=O)c1ccc(OC)c(OC)c1)C(C)Cc1ccc(OC)cc1 (centres undefined)
inactive: [1] -0.4% | [2] -2.7% | [3] -2.8%

O=C1c2cccc3cccc(c23)C(=O)N1c1ccccn1
inactive: [1] -2.7% | [2] 0.1% | [3] 1.1%

O=C(c1ccccc1F)c1cc2c(cc1[N+](=O)[O-])OCCO2
inactive: [1] 5.4% | [2] -0.4% | [3] 3.6%

CCc1cc2c3c(c(=O)oc2cc1O)CCCC3
inactive: [1] -1.1% | [2] 2.2% | [3] 4.1%

O=C(/C=C/c1ccco1)N1CCN(c2ccccc2)CC1
inactive: [1] -0.6% | [2] -1.8% | [3] -0.6%
